In PubChem BioAssay (NCATS):
Records with an inconclusive call do not appear. The source made the active and inactive calls. The call rests on the fitted dose curve; in most records, active means well fitted cell-killing curve with a large enough effect; inconclusive means small, poorly fitted or top-dose-only effect, or effect the other way; inactive means flat fitted curve, though single readings scatter.

Key:
Experiment in all cases: Primary qHTS to identify gynecologic anti-cancer compounds using libraries of approved drugs and bioactive compounds (AID 1345084); further: nearly all actives have a fitted effect of over 55% in size
Details in all cases: Gynecologic cancer cell panel viability, ATPlite luminescence, 48 h; series mostly up to 57.5 µM
OV90 = tested on: OV90
Outline: (§1)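 Luminescence from the ATPlite ATP-monitoring reagent indicates viable cell number; lower signal means cytotoxicity. Cells received compound 16 h after seeding and were exposed for 48 h across five concentrations.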

PA-1 = tested on: PA-1
Outline: as §1

Tov-21-G = tested on: Tov-21-G
Outline: as §1

Tov112D = tested on: Tov112D
Outline: as §1
On the % scale 0 is the no-effect control and ±100 the full control effect.

C/C=C/C=C/C=C/C(=O)O[C@@H]1C=C(CO)[C@](O)(CO)[C@@]2(C)CCCC(C)(C)[C@H]12
inactive: Potency (OV90) | Potency (PA-1) | Potency (Tov-21-G) | Potency (Tov112D)

O=C(O)Cn1nnc(-c2ccc(CN(CCCCOc3ccc(CN4CCCC4)cc3)CCc3ccccc3)cc2)n1
inactive: Potency (OV90) | Potency (PA-1) | Potency (Tov-21-G) | Potency (Tov112D)

C[C@]12CC/C(=N\OCC(=O)O)C=C1CC[C@@H]1[C@@H]2[C@@H](O)C[C@@]2(C)[C@H]1CC[C@]2(O)C(=O)CO
inactive: Potency (OV90) | Potency (PA-1) | Potency (Tov-21-G) | Potency (Tov112D)

C/C=C(/C)C(=O)OC1C2OC2C2(CO2)C2C3OC(=O)C(C)C3CCC12C (configuration not stated)
inactive: Potency (OV90) | Potency (PA-1) | Potency (Tov-21-G) | Potency (Tov112D)

CCOC(=O)CSc1nc2c(sc3ccccc32)c(=O)n1CCCN1CCCC1
inactive: Potency (OV90) | Potency (PA-1) | Potency (Tov-21-G) | Potency (Tov112D)

CC1(C)CC[C@]2(C(=O)O[C@@H]3O[C@H](CO[C@@H]4O[C@H](CO[C@@H]5O[C@H](CO)[C@H](O)[C@H](O)[C@H]5O)[C@@H](O)[C@H](O)[C@H]4O)[C@@H](O)[C@H](O[C@@H]4O[C@H](CO)[C@@H](O)[C@H](O)[C@H]4O)[C@H]3O)[C@H](O)C[C@]3(C)C(=CCC4[C@@]5(C)CC[C@H](O[C@@H]6OC[C@@H](O)[C@H](O)[C@H]6O)[C@@](C)(C(=O)O)C5CC[C@]43C)[C@@H]2C1 (some centres not stated)
inactive: activity change, negative = cytotoxicity (OV90) 12% [at 6.55 µM] | activity change, negative = cytotoxicity (PA-1) 14% [at 6.55 µM] | activity change, negative = cytotoxicity (Tov-21-G) 9.11% [at 6.55 µM] | activity change, negative = cytotoxicity (Tov112D) 3.01% [at 6.55 µM]

Cc1c(C)c(NCC(=O)N(C)C2CCN(Cc3ccc(C(N)=O)cc3)CC2)c(C)c(C)c1N
inactive: Potency (OV90) | Potency (PA-1) | Potency (Tov-21-G) | Potency (Tov112D)

CC1(C)CC[C@]2(C(=O)O[C@@H]3O[C@H](CO[C@@H]4O[C@H](CO)[C@@H](O)[C@H](O)[C@H]4O)[C@@H](O)[C@H](O[C@@H]4O[C@H](CO)[C@@H](O)[C@H](O)[C@H]4O)[C@H]3O)[C@H](O)C[C@]3(C)C(=CCC4[C@@]5(C)CC[C@H](O[C@@H]6OC[C@@H](O)[C@H](O)[C@H]6O)[C@@](C)(C(=O)O)C5CC[C@]43C)[C@@H]2C1 (some centres not stated)
inactive: activity change, negative = cytotoxicity (OV90) 6.96% [at 11.6 µM] | activity change, negative = cytotoxicity (PA-1) 0.131% [at 11.6 µM] | activity change, negative = cytotoxicity (Tov-21-G) 3.95% [at 11.6 µM] | activity change, negative = cytotoxicity (Tov112D) -6.08% [at 11.6 µM]

CSCC1OC(n2cnc3c(N)ncnc32)C(O)C1O (configuration not stated)
inactive: Potency (OV90) | Potency (PA-1) | Potency (Tov-21-G) | Potency (Tov112D)

CC1(C)CC(NC(=O)C(=O)Nc2ccc(Cl)cc2)CC(C)(C)N1
inactive: Potency (OV90) | Potency (PA-1) | Potency (Tov-21-G) | Potency (Tov112D)

CC1OC(O[C@@H]2[C@H](O)[C@@H](OC3OC(CO)C(O)C(O)C3O)[C@H](OC(=O)[C@]34CCC(C)(C)C[C@H]3C3=CCC5[C@@]6(C)CC[C@H](O[C@@H]7O[C@H](C(=O)O)[C@@H](O)[C@H](O[C@@H]8OC[C@@H](O)[C@H](O)[C@H]8O)[C@H]7O[C@@H]7O[C@H](CO)[C@H](O)[C@H](O)[C@H]7O)[C@@](C)(C=O)C6CC[C@@]5(C)[C@]3(C)C[C@H]4O)O[C@@H]2C)C(O)C(O)C1OC1OCC(O)C(O)C1O (some centres not stated)
inactive: activity change, negative = cytotoxicity (OV90) -6.72% [at 6.55 µM] | activity change, negative = cytotoxicity (PA-1) 8.3% [at 6.55 µM] | activity change, negative = cytotoxicity (Tov-21-G) -1.56% [at 6.55 µM] | activity change, negative = cytotoxicity (Tov112D) 1.65% [at 6.55 µM]

COc1ccc(C(=O)NCc2cc(C(C)C)no2)cc1OC1CCN(C)CC1
inactive: Potency (OV90) | Potency (PA-1) | Potency (Tov-21-G) | Potency (Tov112D)

CC(C)c1ccc2c(c1)[C@H](O)CC1[C@@](C)(C(=O)O)CCC[C@]21C (some centres not stated)
inactive: Potency (OV90) | Potency (PA-1) | Potency (Tov-21-G) | Potency (Tov112D)

C/C(=C\CCC(C)(C)O)CCO[C@@H]1O[C@H](CO[C@@H]2O[C@@H](C)[C@H](O)[C@@H](O)[C@H]2O)[C@@H](O)[C@H](O)[C@H]1O
inactive: Potency (OV90) | Potency (PA-1) | Potency (Tov-21-G) | Potency (Tov112D)

CC(=O)OC1CC(=O)C2(C)C3CC4=C(OC(C)CC4=O)OC3(C)CCC2C1(C)C (configuration not stated)
inactive: Potency (OV90) | Potency (PA-1) | Potency (Tov-21-G) | Potency (Tov112D)

CCOc1ncc(S(=O)(=O)N2CCN(CC)CC2)cc1-c1nc2c(CC)n(CCOC)nc2c(=O)[nH]1
inactive: Potency (OV90) | Potency (PA-1) | Potency (Tov-21-G) | Potency (Tov112D)

C=CC(C)(O)C1CC2C3(C)CCCC(C)(C)C3C(O)C(O)C2(C)O1 (configuration not stated)
inactive: Potency (OV90) | Potency (PA-1) | Potency (Tov-21-G) | Potency (Tov112D)

OC[C@@]1(O)CO[C@@H](OC[C@H]2O[C@@H](OCc3ccccc3)[C@H](O)[C@@H](O)[C@@H]2O)[C@@H]1O
inactive: Potency (OV90) | Potency (PA-1) | Potency (Tov-21-G) | Potency (Tov112D)
